Most compounds without a hit are left out; they make up all but 3.1% or so of the library.
PAX8 reporter – inhibitors of PAX8-driven TPO luciferase reporter, primary screen, RMG-I cells, single concentration; SteadyGlo, 24 h; inhibition, % at 12.6 µM; hit rate 1.2% among 360,000; AID 652154, 2013;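 active = mean replicate inhibition at least 60% with every replicate also reaching 60%; inconclusive = only one of the two criteria is met; inactive = mean below 60% and not all replicates reaching 60%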;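 note: luciferase light reporting Pax8 driven TPO promoter activity; plate controls were median of neutral control wells for no effect and mitoxantrone controls for full effect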
LGR2 antag – inhibitors of bursicon-induced LGR2 CRE-luciferase signal, primary screen, cell-based, HEK293, CRE-luciferase reporter, bursicon stimulation | inhibition, % at 9.99 µM | bursicon-stimulated, 4 h | AID 720647, 2013 | hit rate 0.35% among 380,000;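 active = drop in luminescence signal, shown as inhibition above about 50% in the replicate tests, limit read from the data, passing the limit was not always enough; inconclusive = probably only some replicates passing the limit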;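 note: agonist challenge used bursicon conditioned medium at about half maximal strength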
LMP1 NFkB inh – EBV LMP1-driven NF-kappaB luciferase reporter inhibitors, primary screen, cell-based, luminescence, single point. AID 504558, 2011. LMP1-induced NF-kappaB luciferase reporter cells. hit rate 0.69% among 350,000. inhibition, % at 12.5 µM; in the data active = inhibition above about 41%; inconclusive = no clear call, values can overlap the other calls;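 note: 0% = neutral control wells and 100% = reference inhibitor control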
EWS-Fli inh – EWS/Fli-driven NR0B1 reporter inhibitors, primary screen, A673 cells, NR0B1 luciferase, luminescence, MLPCN library; viability-normalised; inhibition, % at 12.6 µM; hit rate 0.67% among 350,000; AID 651661, 2012;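 active = mean inhibition of at least 50% after viability correction, with every replicate also passing that limit; inconclusive = mean reaches 50% but only one of two replicates passes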;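 note: firefly luciferase signal divided by Alamar Blue viability fluorescence both relative to DMSO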
TWEAK-Fn14 inh – inhibitors of TWEAK-Fn14 signaling, primary screen, luciferase reporter cells, uHTS; TWEAK-stimulated Fn14 reporter cells, luciferase luminescence, 8 h; inhibition, % at 10 µM; hit rate 2% among 360,000; AID 1159606, 2016; in the data active = inhibition above about 50%
TROY signal inh – inhibitors of TROY-driven NF-kB signaling, primary screen, Q293 LMP1-TROYcd cells, NF-kB luciferase, uHTS; inhibition, % at 10 µM; hit rate 0.98% among 360,000; AID 1347056, 2019; Q293 LMP1-TROYcd NF-kB luciferase reporter, 4 h;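 active = compounds whose plate-normalised and pattern-corrected inhibition of the luciferase reporter signal at the single screening dose is 50% or more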
* marks the source's active call; other numbers are inactive results; ? = inconclusive; / = no result shown.

SMILES	PAX8 reporter	LGR2 antag	LMP1 NFkB inh	EWS-Fli inh	TWEAK-Fn14 inh	TROY signal inh
CC1CCCN(c2ccc3nc4ccccc4c(=O)n3n2)C1 (stereo not drawn)	36	62*	24	43	37	66*
COc1ccc2c3c([nH]c2c1)[C@H](CO)N(C(=O)C1CCCCC1)CC31CCN(S(C)(=O)=O)CC1	/	-8	/	2	/	/
Cn1c(=O)[nH]c2nnc(-c3ccc(Cl)c(Cl)c3)nc2c1=O	-93	36	12	-14	57*	4
O=C1c2ccccc2-c2onc3ccc(Oc4ccccc4)c1c23	/	37	53*	/	56*	-7
CC(C)CC1C(=O)N(Cc2cn(CC3CCCCC3)nn2)CCS(=O)(=O)N1Cc1ccc(-c2ccc(Cl)c(Cl)c2)cc1 (stereo not drawn)	-3	-13	6	-5	-73	-7
CC1(C)CC(=O)C2=C(C1)N1C(=C(C#N)C2c2ccc(Cl)cc2)N=C(N)c2ccccc21 (stereo not drawn)	67*	17	-63	16	6	-7
COc1ccc(-n2c(C)c(C(C)=O)c3cc(O)ccc32)cc1	/	/	57*	/	59*	49
Cc1ccc(Nc2nc(N)nc(CCl)n2)c(C)c1	106*	-44	33	44	36	-27
Cc1ccc(-c2n[nH]c(=S)n2/N=C/c2ccncc2)cc1	-5	-1	6	-9	72*	27
O=C(NC12CC3CC(CC(C3)C1)C2)c1ccc(Br)o1	-7	13	8	7	2	-27
O=C(/C=C/Nc1cccc(C(F)(F)F)c1)C(F)(F)F	/	7	65*	2	-1	16
CC[C@@H](C)[C@@H](CO[C@@H](Cc1ccccc1)C(=O)N[C@@H](CCS(C)(=O)=O)C(=O)OC(C)C)NCC(N)CS (stereo partly drawn)	0	/	/	20	/	/
CCCNC(=O)N(C)C[C@@H]1Oc2ncc(-c3cccc(C#N)c3)cc2C(=O)N([C@H](C)CO)C[C@@H]1C	0	-5	/	7	/	/
Cc1ccc(Cl)cc1-n1c(SCC(=O)NCCC2=CCCCC2)nc2n[nH]c(C)c2c1=N	21	5	24	/	1	-4
COc1cccc(-c2ccc3c(c2)[C@@H]2[C@@H](CCN2C(=O)c2ccccc2F)[C@@H](CO)N3C)c1	36	-14	/	6	/	/
CC(C)NC(=O)Nc1ccc2c(c1)C(=O)N([C@H](C)CO)C[C@@H](C)[C@@H](CN(C)Cc1ccc(Cl)c(Cl)c1)O2	6	13	/	-2	/	/
Cc1cc(CC(C)C)n(-c2nc3ccccc3c(=O)n2OCC(N)=O)n1	/	/	-20	/	32	53*
COc1ccc(OCCN(C)Cc2ccccc2)cc1	-6	/	18	/	-9	-32
C[C@@H]1CN([C@@H](C)CO)C(=O)c2cc(NC(=O)C3CCCCC3)ccc2O[C@@H](C)CCCCO[C@H]1CN(C)S(=O)(=O)c1cn(C)cn1	-3	7	/	-8	/	/
CN(C)c1ccc(-c2ccnc3c2CC(C)(C(=O)NCc2ccccc2)O3)cc1 (stereo not drawn)	35	26	/	61*	-2	10
CO[C@H]1CN(C)C(=O)c2cc(NC(=O)C3CC3)ccc2OC[C@@H](C)N(C(=O)c2cnccn2)C[C@@H]1C	4	3	/	-7	/	/
O=C(CCl)N(c1ccccc1)c1ccccc1	?	12	1	40	26	9
CCC(COC)Oc1cc(NCc2ccccc2)c2ncn(C(C)C)c2c1 (stereo not drawn)	70*	104*	9	4	33	30
Cc1ccc(Nc2nc(N)nc(CN3CCCCCC3)n2)c(C)c1	/	/	5	/	-6	-10
CCN1C(=O)/C(=C\c2nc3ccccc3c(=O)n2CC)c2ccccc21	35	-3	-37	0	19	6

Compound activity as filed in PubChem BioAssay.
